Most compounds without a hit are left out; they make up all but 2.4% or so of the library.
Pol kappa inh – inhibitors of human DNA polymerase kappa; purified Pol kappa, fluorescent DNA synthesis assay, 10 min; AID 588579; 0.53% of 400,000 active; Q9UBT6; Potency, µM (highest dose often 107 µM), without a hit: top-dose activity, negative = inhibition, most hits filed as inhibitors; also: % is scaled to controls: 0 for no effect and ±100 for the full control effect
Target sequence (Q9UBT6 whole entry, looked up): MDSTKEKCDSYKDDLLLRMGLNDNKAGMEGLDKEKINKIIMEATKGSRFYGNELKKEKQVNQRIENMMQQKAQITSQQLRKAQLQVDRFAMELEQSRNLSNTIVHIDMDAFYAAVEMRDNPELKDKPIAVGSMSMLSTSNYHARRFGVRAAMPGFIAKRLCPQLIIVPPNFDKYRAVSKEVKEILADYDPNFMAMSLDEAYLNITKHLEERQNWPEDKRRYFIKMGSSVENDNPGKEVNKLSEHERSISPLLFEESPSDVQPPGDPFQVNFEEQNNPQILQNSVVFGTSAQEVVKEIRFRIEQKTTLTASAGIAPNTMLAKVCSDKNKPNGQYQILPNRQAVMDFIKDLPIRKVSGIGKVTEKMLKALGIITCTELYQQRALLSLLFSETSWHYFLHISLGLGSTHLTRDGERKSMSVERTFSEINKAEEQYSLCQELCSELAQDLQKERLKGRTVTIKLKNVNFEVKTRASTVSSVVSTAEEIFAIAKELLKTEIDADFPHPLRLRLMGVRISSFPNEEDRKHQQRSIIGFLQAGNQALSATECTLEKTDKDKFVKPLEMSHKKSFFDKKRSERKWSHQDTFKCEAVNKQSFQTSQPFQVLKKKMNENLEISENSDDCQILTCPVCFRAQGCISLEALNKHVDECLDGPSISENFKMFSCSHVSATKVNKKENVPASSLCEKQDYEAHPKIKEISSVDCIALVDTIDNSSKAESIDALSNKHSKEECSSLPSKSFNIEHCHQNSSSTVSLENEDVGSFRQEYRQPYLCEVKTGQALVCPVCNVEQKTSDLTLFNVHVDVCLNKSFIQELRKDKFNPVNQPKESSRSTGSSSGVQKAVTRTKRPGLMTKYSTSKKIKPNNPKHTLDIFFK
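Kinetic fluorescence readout at 0 and 10 min followed reaction start with substrate at 50 nM final. Beforehand, enzyme (10 nM Pol kappa) stood 15 min with compound at room temperature; buffer-only wells were negative controls.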
Pol iota inh – blocks human DNA polymerase iota activity; Q9UNA4; Pol iota fluorescent replication assay, 10 min; Potency, µM (top dose mostly 115 µM), without a hit: at the highest dose activity, negative = inhibition, most hits filed as inhibitors; 1% of 390,000 active
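Fluorescent replication assay read twice, at 0 min and 10 min after adding 50 nM (final) substrate. Enzyme (10 nM) and compounds were first incubated 15 min at room temperature; enzyme-free buffer wells were negative controls.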
TDP1 inh – inhibitors of human tyrosyl-DNA phosphodiesterase TDP1. recombinant TDP1, AlphaScreen DNA substrate cleavage. 0.28% of 350,000 active. AID 485290. Potency, µM (doses to about 130 µM), for inactives: top-dose activity change, negative = inhibition, hits mostly inhibitors; also: % is scaled to controls: 0 for no effect and ±100 for the full control effect; nearly all actives have a fitted effect of over 40% in size
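Compounds were preincubated with Tdp1 (1 nM final) for 15 min at room temperature before substrate (15 nM final) started a 5 min reaction; beads (10 ug/ml final) were then added for 10 min before AlphaScreen detection.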
POLB inh – inhibitors of human DNA polymerase beta. P06746. Pol beta primer extension/strand displacement, fluorescence kinetic. AID 485314. Potency, µM (titrated, usually from 114 µM), without a hit: top-dose activity change, negative = inhibition, actives largely listed as inhibitors. 1.3% of 340,000 active; also: % is scaled to controls: 0 for no effect and ±100 for the full control effect
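Values derive from four-parameter Hill fits of normalized kinetic data: reads at 0 and 10 min following addition of 50 nM substrate to 10 nM Pol beta preincubated 15 min with compound.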
Pol eta inh – inhibitors of human DNA polymerase eta; 1.2% of 390,000 active; Q9Y253; recombinant Pol eta, fluorescent DNA replication assay; Potency, µM (titrated, usually from 114 µM), without a hit: top-dose activity change, negative = inhibition, usual class: inhibitors; also: % is scaled to controls: 0 for no effect and ±100 for the full control effect
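Fluorescent replication assay: 50 nM final substrate added after a 15 min room-temperature compound preincubation with 10 nM enzyme. Signal taken at 0 min and again at 10 min.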
* = called active by the depositor; [ ] = another dose, or the depositor's remark. Calls follow the shape of the dose curve; as a rule, active = well fitted curve in the direction sought with a large enough effect; inconclusive = small, poorly fitted or top-dose-only effect, or another doubt; inactive = no such curve, though single readings can be large; an effect the other way counts as inactive or inconclusive. Potency is read from the fitted curve at half-maximal effect.

For Cc1cc(C)cc(Nc2cc(C(=O)NC3CCC(C)CC3)c3ccccc3n2)c1 (centres undefined) the results were Pol kappa inh -27%, Pol iota inh -8%, TDP1 inh -2%, POLB inh -27% and Pol eta inh 89µM*.
Cc1ccc(S(=O)(=O)N2CCN(c3nc(-n4cncn4)nc4ccccc34)CC2)cc1 was read as Pol kappa inh -21% and Pol iota inh inconclusive.
For CCn1c(C)cc(/C=C2/SC(=O)N(C(C)C(=O)OC)C2=O)c1C (centres undefined) the results were Pol kappa inh 0%, Pol iota inh 21%, POLB inh 3% and Pol eta inh -9%.
Screening CC(=O)NC1C(=O)N(CCN2CCOCC2)c2ccc(Cl)cc21 (centres undefined) returned Pol kappa inh -16%, Pol iota inh inconclusive, POLB inh 35% and Pol eta inh inconclusive.
For O=C(C[n+]1cccc(Cl)c1)c1ccc(O)c(O)c1 the results were Pol kappa inh 2.2µM* and Pol iota inh inconclusive.
`O=C(COC(=O)c1ccc(Br)o1)NCc1ccco1` gave Pol kappa inh inconclusive, Pol iota inh 50µM* and Pol eta inh 10µM*.
Cc1ccc(-n2c(CCC(=O)O)ccc2-c2cccs2)cc1Cl was read as Pol kappa inh 2%, Pol iota inh inconclusive, POLB inh 2.5µM* and Pol eta inh 1%.
`Cc1ccc(S(=O)(=O)NC(=O)NC2CCCCCCC2)cc1` gave Pol kappa inh 4%[19.4 µM].
NNC(=S)NCc1ccco1 was read as Pol kappa inh -30%, Pol iota inh 20µM*, POLB inh 0% and Pol eta inh -9%.
For O=C1c2ccccc2C(=O)N1c1cccc2ccncc12 the results were TDP1 inh 2%.
O=C(CCCN1C(=O)/C(=C\c2cccs2)SC1=S)Nc1cccc(C(=O)O)c1 was read as Pol kappa inh -5%, Pol iota inh 9%, TDP1 inh 9%, POLB inh 1% and Pol eta inh -11%.
O=C1c2cccc3cccc(c23)N1Cc1ccc(F)cc1 was read as Pol kappa inh -18%, Pol iota inh 53%, TDP1 inh -14%, POLB inh -12% and Pol eta inh -6%.
Cc1nc2ccccn2c1C(=O)N/N=C/c1ccccc1Cl was read as Pol kappa inh -2%, Pol iota inh 172%, POLB inh 17% and Pol eta inh -16%.
For CC(=O)c1sc2nc(CSc3nncn3C)[nH]c(=O)c2c1C the results were Pol kappa inh -19%, Pol iota inh inconclusive, TDP1 inh -1%, POLB inh -27% and Pol eta inh -7%.
For COc1cc2c(cc1OC)-c1cc3ccc4c(c3c[n+]1CC2)OCO4 the results were Pol kappa inh -21%, Pol iota inh 14µM*, TDP1 inh 3%, POLB inh 40µM* and Pol eta inh inconclusive.
CCOC(=O)c1ccc2c(c1)C1C=CCC1C(C(=O)OCC)N2 (centres undefined) was read as Pol kappa inh -23%, Pol iota inh inconclusive, POLB inh inconclusive and Pol eta inh inconclusive.
COc1ccc(S(=O)(=O)N(C)Cc2cccs2)cc1Br was read as Pol kappa inh -8%, Pol iota inh 16%, TDP1 inh -7%, POLB inh 14% and Pol eta inh -10%.
Screening COC(=O)c1cc(NC(=O)CCc2c(C)nc3nc(C)nn3c2C)cc(C(=O)OC)c1 returned Pol kappa inh -8%, Pol iota inh -9%, TDP1 inh 5%, POLB inh -28% and Pol eta inh -13%.
Screening COc1ccccc1CCNC(=O)Cn1c(=O)oc2ccccc21 returned Pol kappa inh -13%, Pol iota inh 49%, TDP1 inh 18µM*, POLB inh inconclusive and Pol eta inh -8%.
`CCC(=O)N1CCc2cc(Br)cc(S(=O)(=O)N3CCCC(C(=O)NCc4cccc(OC)c4)C3)c21` (centres undefined) gave Pol kappa inh -27%, Pol iota inh 12%, TDP1 inh -2%, POLB inh 6% and Pol eta inh 3%.
For COc1cc2nc(CCc3nc4cc(OC)c(OC)cc4[nH]3)[nH]c2cc1OC the results were Pol kappa inh 3.2µM* and Pol iota inh 2.5µM*.
`O=C(Cc1ccc(Cl)cc1)c1ccc(O)cc1` gave Pol kappa inh -18%, Pol iota inh 50µM*, TDP1 inh 2%, POLB inh 2% and Pol eta inh 1%.
O=C(COc1cccc2cccnc12)N/N=C/c1ccccc1O was read as Pol kappa inh -14%, Pol iota inh 4%, TDP1 inh inconclusive, POLB inh 32µM* and Pol eta inh -17%.
O=C(COC(=O)/C=C/c1ccc2ccccc2n1)NNC(=O)c1ccccc1 was read as Pol eta inh 40µM*.
For N#C/C(=C\c1ccc(-c2cc(Cl)ccc2Cl)o1)C(=O)Nc1cccc2ncccc12 the results were Pol kappa inh -7%[60.1 µM].

Source: PubChem BioAssay (National Center for Advancing Translational Sciences (NCATS))
